Screening data (PubChem)
TDP1 inh – qHTS Assay for Inhibitors of Tyrosyl-DNA Phosphodiesterase (TDP1); Tyrosyl-DNA phosphodiesterase 1 (Homo sapiens), Q9NUW8; recombinant TDP1, AlphaScreen DNA substrate cleavage; Potency, µM (doses to about 130 µM), most hits filed as inhibitors; 0.28% of 350,000 active; AID 485290, 2010; also: nearly all actives have a fitted effect of over 40% in size
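Recombinant human Tdp1 (E. coli-expressed, 1 nM final) preincubated with compounds 15 min at room temperature, then 5'-biotin/3'-phosphotyrosine-FITC DNA substrate (15 nM final) added for 5 min. AlphaScreen beads (10 ug/ml final) added 10 min; cleavage lowers signal.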
TDP1 cell CPT – qHTS for Inhibitors of human tyrosyl-DNA phosphodiesterase 1 (TDP1): qHTS in cells in presence of CPT | chicken DT40 Tdp1-/-;hTDP1 cells + 20 nM CPT, ATP luminescence, 48 h | Potency, µM (titrated, usually from 46.2 µM), most hits filed as inhibitors | 12% of 420,000 active | AID 686979, 2013; also: nearly all actives have a fitted effect of over 55% in size
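Chicken DT40 Tdp1-/- cells stably complemented with human TDP1 were seeded at 400 cells/well in medium containing 20 nM camptothecin, exposed to pin-transferred compounds, and grown at 37 °C for at least 48 hr. Viability was read as ATP luminescence.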
TDP1 cell noCPT – qHTS for Inhibitors of human tyrosyl-DNA phosphodiesterase 1 (TDP1): qHTS in cells in absence of CPT | DT40 Tdp1-/- hTDP1 cells, no CPT, ATP luminescence, 48 h | Potency, µM (highest dose often 46.2 µM), most hits filed as inhibitors | 15% of 420,000 active; also: nearly all actives have a fitted effect of over 55% in size
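Camptothecin absent (DMSO only). Human TDP1-complemented DT40 knockout cells, 400 cells/well, 37 °C for minimum 48 hr; ATP measured via CellTiter-Glo, 30 min dark incubation, luminescence.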
ClpP mod – qHTS Assay for Activators of ClpP | AID 651965, 2013 | Potency, µM (highest dose often 57.5 µM) | purified B. subtilis ClpP, FRET peptide cleavage, 20 min | ATP-dependent Clp protease proteolytic subunit (Bacillus subtilis (strain 168)), P80244 | 1.9% of 340,000 active; active = well fitted falling curve with a large enough effect; inconclusive = small, poorly fitted or top-dose-only effect; inactive = no such curve, though single readings can be large or run the other way; also: the source files actives as falling curves though it sought activators and does not explain the sign; nearly all actives have a fitted effect of over 65% in size
Target sequence (P80244 whole entry, looked up): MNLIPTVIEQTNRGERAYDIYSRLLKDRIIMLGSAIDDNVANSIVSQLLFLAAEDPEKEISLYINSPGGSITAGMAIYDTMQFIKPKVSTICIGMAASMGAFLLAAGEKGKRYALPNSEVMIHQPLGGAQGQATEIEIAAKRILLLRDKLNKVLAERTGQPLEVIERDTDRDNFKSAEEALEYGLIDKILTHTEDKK
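Purified B. subtilis ClpP, 10 microg/mL final in Tris/HCl pH8 with KCl, BSA, glycerol and Tween-20, cleaved an Abz/nitrotyrosine-quenched decapeptide. Fluorescence (ex 320, em 430) was read at 0 and 20 min at room temperature. Delta was normalized to 5.8 microM ADEP and DMSO/no-enzyme controls.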
Of the large screens only hits and unclear results are named; the others gave an inactive call; ! = repeats disagree. Compounds with a hit are over-represented: about 17% of the library has one in this group of screens. Unless noted, calls follow the shape of the dose curve; as a rule, active = well fitted curve in the direction sought with a large enough effect; inconclusive = small, poorly fitted or top-dose-only effect, or another doubt; inactive = no such curve, though single readings can be large; an effect the other way counts as inactive or inconclusive.

Cn1c(-c2c(N)n(CCc3ccccc3)c3nc4ccccc4nc23)nc2ccccc21	TDP1 cell CPT 25.9µM, TDP1 cell noCPT 20.6µM
O=C(NCc1cccc(C(F)(F)F)c1)c1ccc(=O)[nH]c1	none (no result: TDP1 inh, ClpP mod)
C=C(C)CSc1nc2sc3c(c2c(=O)n1-c1ccccc1)CC(C(C)C)OC3 (configuration not stated)	none
CCN(C[C@H]1N[C@@](Cc2ccccc2)(C(=O)OC)[C@H]2C(=O)N(C)C(=O)[C@@H]12)S(=O)(=O)c1ccc(OC)cc1	TDP1 cell CPT 14.6µM, TDP1 cell noCPT 14.6µM
O=C(Nc1cccc(S(=O)(=O)N2CCOCC2)c1)c1ccccn1	none
Cc1cccc(C(=O)Nc2cccc(C(=O)N3CCOCC3)c2)c1	none
Cc1ccc(C)c(Cn2c(CN(C)Cc3ccccc3)nc3c2c(=O)n(C)c(=O)n3C)c1	TDP1 cell CPT 18µM, TDP1 cell noCPT 15µM
CCCCCN(C(=O)CCC(=O)OCc1cccc(Br)c1)c1c(N)n(CCCC)c(=O)[nH]c1=O	TDP1 cell CPT inconclusive, TDP1 cell noCPT 14.6µM (no result: TDP1 inh)
Cc1cc(C)c(C(=O)NC2CCCc3c2cnn3-c2cccc(C)c2C)o1 (configuration not stated)	TDP1 cell CPT 20.6µM, TDP1 cell noCPT inconclusive
O=S(=O)(Nc1ncnc2scc(-c3ccc(F)cc3)c12)c1cc(F)ccc1F	TDP1 cell CPT inconclusive, TDP1 cell noCPT 29µM
COc1cc(C(=O)N=c2sc3c(C)ccc(OC)c3n2C)cc(OC)c1OC	TDP1 cell CPT 15µM, TDP1 cell noCPT 5.2µM, ClpP mod inconclusive (no result: TDP1 inh)
CCCCCNc1nc(N2CCCC2)c2c(c1C#N)CCN(C)C2	TDP1 cell CPT 23.1µM, TDP1 cell noCPT 23.1µM
CCCC(=O)N1CCN(c2ccc(NC(=S)NC(=O)c3cccc(C)c3)cc2)CC1	TDP1 cell CPT inconclusive, TDP1 cell noCPT 23µM, ClpP mod inconclusive
Cc1cccc(-n2ncc3c2CCCC3NC(=O)C2=CC(=O)CC(C)(C)O2)c1C (configuration not stated)	TDP1 cell CPT 4.61µM, TDP1 cell noCPT 8.2µM
CCN(CCCNC(=O)c1cc2c(=O)n(CC)c3ccccc3c2s1)c1ccccc1	TDP1 cell CPT inconclusive, TDP1 cell noCPT 18µM
C=C1c2ccccc2NC(=S)N1Cc1ccc2c(c1)OCO2	TDP1 cell noCPT 4.1µM (no result: ClpP mod)
CCOC(=O)c1ccccc1NC(=O)Cn1c2ncccc2c(=O)n1-c1ccccc1	ClpP mod 11µM
COc1cccc(NC(=O)CSc2nccn2C2CCCC2)c1	TDP1 cell noCPT inconclusive
C(=N\Nc1nc2ccccc2s1)/c1ccc2c(c1)OCO2	TDP1 cell noCPT inconclusive
COc1cccc(CNc2ncc(-c3ccc(Br)cc3)n2C)c1	TDP1 cell CPT inconclusive, TDP1 cell noCPT inconclusive
Cc1sc(NC(=O)C2=COCCO2)nc1-c1ccc(F)cc1	TDP1 cell CPT 16.4µM, TDP1 cell noCPT 20.6µM
O=c1c2ccccc2oc2cc(O)c(C3COCC(CO)C(O)C(O)C3O)c(O)c12 (configuration not stated)	none (no result: ClpP mod)
CN(C)S(=O)(=O)Nc1ccccc1F	none (no result: ClpP mod)
CCC/C=C(\CCC)C(NC(=O)OCC(C)C)c1ccccc1 (configuration not stated)	none (no result: TDP1 cell CPT, TDP1 cell noCPT, ClpP mod)
CCCCCCCCCCCCCCCCn1cc[n+](C)c1	TDP1 cell CPT 0.46µM, TDP1 cell noCPT 0.46µM
COc1cccc(C(=O)NCC2OCCc3ccccc32)c1 (configuration not stated)	none
Cc1cc(C(=O)COC(=O)c2cc(Cl)c(O)c(Cl)c2)c(C)n1C	none (no result: TDP1 inh)
COc1ccc(S(=O)(=O)NCCc2csc3nc(-c4ccc(Cl)cc4)nn23)cc1C	TDP1 cell CPT 16µM, TDP1 cell noCPT 13µM
Cc1ccc(N=Cc2cccc(O)c2O)c(C)c1	TDP1 cell CPT 20µM, TDP1 cell noCPT inconclusive
COc1ccc(-c2ccc(CN3C(C)C(=O)N(Cc4cn(CCC5OCCO5)nn4)CCS3(=O)=O)cc2)cc1OC (configuration not stated)	TDP1 cell CPT 18µM, TDP1 cell noCPT 12µM (no result: TDP1 inh)
O=C(N/N=C/c1cc(Cl)ccc1O)C(=O)Nc1ccccc1OC(F)(F)C(F)F	TDP1 cell CPT 2.1µM, TDP1 cell noCPT 1.8µM
O=C(Nc1nc2c(s1)COc1ccccc1-2)c1cccs1	TDP1 cell CPT 11.6µM, TDP1 cell noCPT 23.1µM
COc1ccc(C(=O)/C=C/c2cn(CC(O)CN3CCN(C)CC3)c3ccccc23)cc1OC (configuration not stated)	TDP1 cell CPT inconclusive, TDP1 cell noCPT inconclusive (no result: ClpP mod)
Cc1nnc(SCC(=O)NC2CCCC(C)C2C)n1N (configuration not stated)	none
COc1ccc(C)cc1S(=O)(=O)NCCN1CCOCC1	none (no result: TDP1 inh)
COc1cc(C=C2C(=O)c3ccccc3C2=O)cc(OC)c1OC	TDP1 cell CPT inconclusive
COCCCOc1cc(C[C@@H](C[C@H](N)[C@@H](O)C[C@H](C(=O)NCC(C)(C)C(N)=O)C(C)C)C(C)C)ccc1OC	none (no result: TDP1 inh, ClpP mod)
CCCCc1nc2c(c3c1C[C@H](C)OC3)CN(C(=O)C1CCCCC1)CC2	none (no result: TDP1 cell CPT, TDP1 cell noCPT, ClpP mod)
O=C(/C=C/c1cn(CC(O)CN2CCCCCC2)c2ccccc12)c1ccccc1 (configuration not stated)	TDP1 cell CPT inconclusive, TDP1 cell noCPT 23µM
CC[C@H]1C2=C3C(CC[C@H]4C(OCc5ccc(F)cc5C(F)(F)F)OC[C@](C)([C@@H]34)N(C(=O)OC(C)(C)C)C2)C(COC)C1COC (some centres not stated)	none (no result: TDP1 cell CPT, TDP1 cell noCPT, ClpP mod)
O=C(/C=C/c1cn(CC(O)CN2CCCCC2)c2ccccc12)c1cccs1 (configuration not stated)	TDP1 cell CPT inconclusive, TDP1 cell noCPT 16µM
O=C1CNC(=O)N1Cc1ccc(Br)cc1	none
Oc1ccc(Br)cc1/C=N/Nc1ncc(-c2ccccc2)cn1	TDP1 cell CPT 6.5µM, TDP1 cell noCPT 8.2µM
COc1ccc(N(C(=O)c2snc(C(N)=O)c2N)C(C(=O)NCc2ccccc2)c2ccc(F)cc2)c(OC)c1 (configuration not stated)	TDP1 cell CPT 26µM, TDP1 cell noCPT inconclusive (no result: TDP1 inh, ClpP mod)
CCN(CC)C(=O)c1ccc2c(c1)N(Cc1ccc(C(F)(F)F)cc1)C(=O)c1ccccc1S2	TDP1 cell CPT 16µM, TDP1 cell noCPT 18µM
O=C(O)C1CCCCN1c1ccccc1[N+](=O)[O-] (configuration not stated)	none (no result: TDP1 inh)
COC(=O)c1sccc1S(=O)(=O)N(CC(=O)Nc1c(C)cccc1C)c1ccc(C)c(C)c1	TDP1 cell CPT 16.4µM
C[C@H]1CN([C@@H](C)CO)C(=O)c2cc(Br)cnc2O[C@H]1CN(C)C(=O)c1ccc2c(c1)OCO2	none (no result: TDP1 inh)
Cc1cc(C(=O)Nc2ccc3ccccc3c2)c(C)o1	TDP1 cell noCPT inconclusive (no result: ClpP mod)
Cc1ccc(OCC(=O)Nc2ccc(-c3nc4ncccc4o3)cc2)c(C)c1	TDP1 cell CPT inconclusive, TDP1 cell noCPT inconclusive, ClpP mod 25µM
O=C(c1cccc(Cl)c1)N1CCCC(Cn2cc(C(=O)N3CCCC3)nn2)C1 (configuration not stated)	none (no result: TDP1 inh, ClpP mod)
C=C(C)Cn1c(CN(C)Cc2ccccc2)nc2c1c(=O)n(C)c(=O)n2C	TDP1 cell CPT 7.3µM, TDP1 cell noCPT 5.2µM (no result: TDP1 inh)
Cc1ccc(-n2c(=O)c3cccnc3n2CC(=O)Nc2ccc(C)cc2Cl)cc1	TDP1 cell CPT inconclusive, TDP1 cell noCPT 13µM
